Data: PubChem BioAssay (EPA / NIEHS)
Several values for one entry are separate records, joined by “and”; a condition that tells them apart may be missing. Equal entries are not always repeated. Some structures have more than one record in an assay (separate samples or runs), and their calls can disagree. Activity calls are given as the source filed them. How the source made its calls: active means hit-call score of the fitted dose curve at least 0.9, where 1 is the maximum; inactive means score below 0.9.

How the values were obtained:
[1] = ATG_CRE_CIS: Attagene CIS-FACTORIAL HepG2 Assay for human cAMP Responsive Element (CRE) binding protein 3 (AID 2282926); conditions: HepG2 CRE cis-reporter, Attagene multiplexed mRNA; actives raise or lower the signal
How it was run: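 Transfected HepG2 were treated for 24 hours, then RNA was extracted and reporter cDNA amplified with sequence-specific primers. Labelled fragments were separated by capillary electrophoresis, and the CRE signal was fitted bidirectionally with DMSO as baseline.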

[2] = molecular target: CCAAT/enhancer-binding protein beta (Homo sapiens) (UniProt P17676); assay: ATG_C_EBP_CIS: Attagene CIS-FACTORIAL HepG2 Assay for human CCAAT/Enhancer Binding Protein (C/EBP) beta (AID 2282927); conditions: HepG2 Attagene cis-factorial transcription factor reporter; actives raise or lower the signal
How it was run: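 HepG2 transiently transfected with multiplexed reporter units under cis-regulatory promoters reporting endogenous C/EBPb activity. After 24 h exposure, reporter mRNA assayed by RT-PCR, fluorescent labelling, HpaI digestion and capillary electrophoresis; bidirectional fitting versus DMSO.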

[3] = ATG_CMV_CIS: Attagene CIS-FACTORIAL HepG2 Assay for human CMV (Internal Marker) (AID 2282928); conditions: HepG2 CMV promoter reporter, transcription factor profiling; actives raise or lower the signal;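 further: endpoint acts as a background internal control marker rather than a target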
How it was run: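 After transient transfection of HepG2 with reporter transcription units driven by cis-regulatory promoters, cells receive test chemical for 24 h. Labeled reporter amplicons, digested with HpaI, are sized and quantified by capillary electrophoresis against DMSO.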

[4] = ATG_DR4_LXR_CIS: Attagene CIS-FACTORIAL HepG2 Assay for human Liver X Receptor (LXR), DR4 submotif (AID 2282929); conditions: HepG2 Attagene DR4 cis-reporter, mRNA transcription; actives raise or lower the signal
How it was run: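 Transiently transfected HepG2 liver cells; cis-regulated reporters; 24 h dosing. RT-PCR plus CE read-out of reporter mRNA. DMSO baseline, bidirectional curve fitting.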

[5] = molecular target: Aryl hydrocarbon receptor (Homo sapiens) (UniProt P35869); assay: ATG_Ahr_CIS: Attagene CIS-FACTORIAL HepG2 Assay for human Aryl Hydrocarbon Receptor (Ahr) (AID 2282930); conditions: HepG2 AhR cis-factorial reporter transcription; actives raise or lower the signal
How it was run: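 HepG2 cells transiently transfected with cis-element-driven multiplexed reporter units; endogenous AhR activity read as reporter mRNA 24 h after dosing, via RT-PCR, 6-FAM labelling, HpaI digestion and capillary electrophoresis. Bidirectional fit relative to DMSO.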

[6] = ATG_AP_1_CIS: Attagene CIS-FACTORIAL HepG2 Assay for human Activator Protein 1 (AP-1) (AID 2282931); conditions: HepG2 Attagene cis-factorial AP-1 reporter mRNA; actives raise or lower the signal
How it was run: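 We transfected HepG2 cells transiently with a set of cis-regulated reporter transcription units, dosed them for 24 h, and quantified reporter mRNA via RT-PCR and capillary electrophoresis, scoring gain or loss of signal relative to DMSO.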

[7] = ATG_AP_2_CIS: Attagene CIS-FACTORIAL HepG2 Assay for human Activator Protein 2 (AP-2) (AID 2282932); conditions: HepG2 AP-2 cis-reporter, Attagene transcription factor profiling; actives raise or lower the signal
How it was run: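 Multiplexed mRNA reporter assay in HepG2: cis-regulated units report endogenous factor activity after 24 h treatment. Fluorescence from capillary electrophoresis of RT-PCR products gives the signal, with DMSO as baseline.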

[8] = ATG_BRE_CIS: Attagene CIS-FACTORIAL HepG2 Assay for human Bone Morphogenetic Protein (BMP) Response Element (BRE) (AID 2282933); conditions: HepG2 BMP response element reporter, Attagene transcription factor profiling; actives raise or lower the signal
How it was run: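 Read-out: reporter mRNA induction quantified by RT-PCR and capillary electrophoresis after 24 h chemical exposure of transfected HepG2 cells. Endogenous factor activity on the BMP response element; gain or loss fitted against DMSO baseline.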

[9] = molecular target: Retinoic acid receptor alpha (Homo sapiens) (UniProt P10276); assay: ATG_DR5_RAR_CIS: Attagene CIS-FACTORIAL HepG2 Assay for human Retinoic Acid Receptor Alpha (RARE), DR5 submotif (AID 2282934); conditions: HepG2 Attagene cis-factorial RARE DR5 reporter, mRNA; actives raise or lower the signal;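 on AC50: reporter responds to endogenous RAR alpha beta and gamma in HepG2 not RARA alone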
How it was run: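 HepG2 cells transiently transfected with multiplexed reporter units; DR5 cis-element drives reporter through endogenous transcription factors. After 24 h dosing, reporter mRNA quantified by RT-PCR, fluorescent labeling, HpaI digestion and capillary electrophoresis; bidirectional fitting versus DMSO.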

[10] = molecular target: Transcription factor E2F1 (Homo sapiens) (UniProt Q01094); assay: ATG_E2F_CIS: Attagene CIS-FACTORIAL HepG2 Assay for human E2F Transcription Factor 1 (AID 2282935); conditions: HepG2 Attagene cis-reporter, E2F reporter RNA transcripts; actives raise or lower the signal
How it was run: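 Measures reporter transcript levels via RT-PCR with capillary electrophoresis detection in HepG2 cells harboring cis-regulated reporter units; 24 h post-dose; bidirectional curve fitting with DMSO as baseline.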

[11] = ATG_E_Box_CIS: Attagene CIS-FACTORIAL HepG2 Assay for human Enhancer Box (E-box) (AID 2282936); conditions: HepG2 E-box cis-reporter transcription, actives raise or lower the signal
How it was run: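 First, HepG2 cells receive multiple cis-regulated reporter constructs by transient transfection. Next, chemicals are applied for 24 h. Finally, reporter mRNA is quantified via RT-PCR and capillary electrophoresis, with DMSO as baseline.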

[12] = ATG_M_61_CIS: Attagene CIS-FACTORIAL HepG2 Assay for M61 Transcription Factor (Internal Marker) (AID 2282937); conditions: HepG2 Attagene CIS-FACTORIAL M61 internal marker reporter; actives raise or lower the signal
How it was run: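 Multiplexed reporter mRNA assay, HepG2 human hepatoma cells, 24 h treatment. Signal: FAM-labelled, HpaI-digested RT-PCR fragments by CE. Fit: bidirectional, baseline DMSO.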

[13] = ATG_EGR_CIS: Attagene CIS-FACTORIAL HepG2 Assay for human Early Growth Response 1 (EGR1) (AID 2282938); conditions: HepG2 Attagene CIS-FACTORIAL EGR reporter mRNA; actives raise or lower the signal
How it was run: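 Multiplexed cis-reporter system in human hepatoma HepG2 cells, transiently transfected. Cells are dosed for 24 h; reporter transcripts are amplified, fluorescently tagged and sized by capillary electrophoresis, with DMSO as negative control.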

[14] = ATG_ERE_CIS: Attagene CIS-FACTORIAL HepG2 Assay for Estrogen Response Element (ERE) (AID 2282940); conditions: HepG2 ERE cis-reporter, Attagene RNA transcript; actives raise or lower the signal
How it was run: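 Readout: reporter mRNA induction by RT-PCR, FAM-labelled primer extension, HpaI digestion and capillary electrophoresis, 24 h after dosing transfected HepG2 cells. Endogenous transcription factors act on cis-element-regulated reporters. Gain or loss fitted against DMSO.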

[15] = ATG_Ets_CIS: Attagene CIS-FACTORIAL HepG2 Assay for human Erythroblast Transformation Specific (ETS) (AID 2282941); conditions: HepG2 ETS cis-reporter transcription, actives raise or lower the signal
How it was run: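 Human HepG2 hepatoma cells were transiently transfected with promoter-driven reporter constructs and treated for 24 hours. Reporter transcripts were quantified by RT-PCR with fluorescent primer extension; bidirectional curve fitting used DMSO as reference.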

[16] = molecular target: Hepatocyte nuclear factor 3-beta (Homo sapiens) (UniProt Q9Y261); assay: ATG_FoxA2_CIS: Attagene CIS-FACTORIAL HepG2 Assay for human Forkhead box A2 (FOXA2) (AID 2282942); conditions: HepG2 cis-reporter transcription factor activity, 24 h; actives raise or lower the signal
How it was run: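 Multiplexed cis-element reporter assay in transiently transfected HepG2. Twenty-four hours post-dosing, RNA was reverse-transcribed, amplified, FAM-labelled, HpaI-digested and separated by CE. Activity gain or loss relative to DMSO.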

[17] = ATG_FoxO_CIS: Attagene CIS-FACTORIAL HepG2 Assay for human Forkhead box O (FoxO) (AID 2282943); conditions: HepG2 Attagene cis-reporter, FoxO element, mRNA; actives raise or lower the signal
How it was run: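 HepG2 cells transiently transfected with cis-element-driven reporter units report endogenous FoxO activity. After 24 h chemical exposure, reporter mRNA quantified by RT-PCR, fluorescent labeling, HpaI digestion and capillary electrophoresis; bidirectional fit versus DMSO.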

[18] = ATG_GATA_CIS: Attagene CIS-FACTORIAL HepG2 Assay for human GATA Binding Protein (AID 2282944); conditions: HepG2 GATA cis-element reporter, Attagene multiplex mRNA; actives raise or lower the signal
How it was run: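 Read-out: fluorescent reporter mRNA fragments resolved by capillary electrophoresis after RT-PCR. Human liver HepG2 cells carried transiently transfected cis-regulated reporter constructs; chemicals incubated 24 h; gain or loss of signal fitted relative to DMSO.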

[19] = ATG_GLI_CIS: Attagene CIS-FACTORIAL HepG2 Assay for human Zinc Finger Protein GLI1 (AID 2282945); conditions: HepG2, Attagene cis-factorial reporter mRNA, GLI element; actives raise or lower the signal
How it was run: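 Transiently transfected HepG2 cells report endogenous transcription factor activity via cis-element-driven reporter units. After 24 h compound exposure, reporter mRNA was measured by RT-PCR with capillary electrophoresis; bidirectional fitting against DMSO baseline.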

[20] = ATG_M_19_CIS: Attagene CIS-FACTORIAL HepG2 Assay for M19 Transcription Factor (Internal Marker) (AID 2282939); conditions: HepG2 Attagene CIS-FACTORIAL M19 internal marker reporter; actives raise or lower the signal
How it was run: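 Readout: fluorescent reporter-transcript fragments by capillary electrophoresis after RT-PCR. Human HepG2 liver cells carried transfected MRTU constructs reporting endogenous transcription-factor activity; exposure 24 h. Gain or loss of signal fitted relative to DMSO.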

Measured: AC50

Chain of Transcription factor E2F1 (Homo sapiens) (Q01094 whole entry, looked up): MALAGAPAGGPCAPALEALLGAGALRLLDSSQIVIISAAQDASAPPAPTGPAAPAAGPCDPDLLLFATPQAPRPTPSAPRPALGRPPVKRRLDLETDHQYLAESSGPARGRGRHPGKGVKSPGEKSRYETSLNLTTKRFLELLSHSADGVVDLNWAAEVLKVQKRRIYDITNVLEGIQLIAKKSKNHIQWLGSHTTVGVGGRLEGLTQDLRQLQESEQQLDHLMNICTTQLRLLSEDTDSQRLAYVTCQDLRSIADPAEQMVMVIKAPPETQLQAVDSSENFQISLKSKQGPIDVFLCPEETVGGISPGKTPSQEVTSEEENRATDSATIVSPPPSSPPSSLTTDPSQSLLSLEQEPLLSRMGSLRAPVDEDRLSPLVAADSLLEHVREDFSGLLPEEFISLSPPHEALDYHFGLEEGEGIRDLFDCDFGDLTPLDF
Chain of Retinoic acid receptor alpha (Homo sapiens) (P10276 whole entry, looked up): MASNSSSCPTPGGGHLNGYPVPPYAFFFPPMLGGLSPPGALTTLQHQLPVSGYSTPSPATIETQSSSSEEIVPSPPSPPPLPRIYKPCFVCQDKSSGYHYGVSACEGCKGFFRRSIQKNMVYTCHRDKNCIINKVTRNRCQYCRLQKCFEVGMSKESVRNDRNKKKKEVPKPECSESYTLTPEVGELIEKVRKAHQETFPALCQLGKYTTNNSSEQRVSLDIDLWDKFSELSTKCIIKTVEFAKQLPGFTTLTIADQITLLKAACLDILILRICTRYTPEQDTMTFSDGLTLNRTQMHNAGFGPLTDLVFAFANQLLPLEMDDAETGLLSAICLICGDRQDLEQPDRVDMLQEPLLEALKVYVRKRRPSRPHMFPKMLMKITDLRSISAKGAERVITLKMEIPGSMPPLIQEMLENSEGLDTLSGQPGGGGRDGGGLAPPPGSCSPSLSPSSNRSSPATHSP
Chain of CCAAT/enhancer-binding protein beta (Homo sapiens) (P17676 whole entry, looked up): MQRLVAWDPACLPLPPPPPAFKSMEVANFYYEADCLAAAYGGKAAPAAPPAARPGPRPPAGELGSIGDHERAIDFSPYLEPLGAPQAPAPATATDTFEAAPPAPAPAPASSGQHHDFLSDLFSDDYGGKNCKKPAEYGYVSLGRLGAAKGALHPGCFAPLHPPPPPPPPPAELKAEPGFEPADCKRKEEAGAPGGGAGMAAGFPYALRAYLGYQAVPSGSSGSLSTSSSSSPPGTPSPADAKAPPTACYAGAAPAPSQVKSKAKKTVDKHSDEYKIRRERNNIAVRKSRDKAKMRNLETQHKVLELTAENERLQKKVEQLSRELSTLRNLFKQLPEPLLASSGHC
Chain of Hepatocyte nuclear factor 3-beta (Homo sapiens) (Q9Y261 whole entry, looked up): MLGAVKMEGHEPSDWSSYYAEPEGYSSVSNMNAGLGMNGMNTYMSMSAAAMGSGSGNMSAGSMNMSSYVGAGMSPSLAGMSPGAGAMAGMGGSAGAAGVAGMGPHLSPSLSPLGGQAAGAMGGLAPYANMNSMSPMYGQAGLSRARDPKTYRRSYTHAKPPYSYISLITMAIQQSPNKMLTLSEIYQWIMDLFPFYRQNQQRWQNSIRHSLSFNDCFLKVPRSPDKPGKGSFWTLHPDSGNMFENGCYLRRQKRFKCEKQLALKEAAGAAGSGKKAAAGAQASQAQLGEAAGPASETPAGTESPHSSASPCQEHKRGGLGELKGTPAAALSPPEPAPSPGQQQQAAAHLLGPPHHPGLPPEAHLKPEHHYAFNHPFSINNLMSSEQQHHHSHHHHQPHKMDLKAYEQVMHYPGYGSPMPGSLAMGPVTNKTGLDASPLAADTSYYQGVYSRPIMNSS
Chain of Aryl hydrocarbon receptor (Homo sapiens) (P35869 whole entry, looked up): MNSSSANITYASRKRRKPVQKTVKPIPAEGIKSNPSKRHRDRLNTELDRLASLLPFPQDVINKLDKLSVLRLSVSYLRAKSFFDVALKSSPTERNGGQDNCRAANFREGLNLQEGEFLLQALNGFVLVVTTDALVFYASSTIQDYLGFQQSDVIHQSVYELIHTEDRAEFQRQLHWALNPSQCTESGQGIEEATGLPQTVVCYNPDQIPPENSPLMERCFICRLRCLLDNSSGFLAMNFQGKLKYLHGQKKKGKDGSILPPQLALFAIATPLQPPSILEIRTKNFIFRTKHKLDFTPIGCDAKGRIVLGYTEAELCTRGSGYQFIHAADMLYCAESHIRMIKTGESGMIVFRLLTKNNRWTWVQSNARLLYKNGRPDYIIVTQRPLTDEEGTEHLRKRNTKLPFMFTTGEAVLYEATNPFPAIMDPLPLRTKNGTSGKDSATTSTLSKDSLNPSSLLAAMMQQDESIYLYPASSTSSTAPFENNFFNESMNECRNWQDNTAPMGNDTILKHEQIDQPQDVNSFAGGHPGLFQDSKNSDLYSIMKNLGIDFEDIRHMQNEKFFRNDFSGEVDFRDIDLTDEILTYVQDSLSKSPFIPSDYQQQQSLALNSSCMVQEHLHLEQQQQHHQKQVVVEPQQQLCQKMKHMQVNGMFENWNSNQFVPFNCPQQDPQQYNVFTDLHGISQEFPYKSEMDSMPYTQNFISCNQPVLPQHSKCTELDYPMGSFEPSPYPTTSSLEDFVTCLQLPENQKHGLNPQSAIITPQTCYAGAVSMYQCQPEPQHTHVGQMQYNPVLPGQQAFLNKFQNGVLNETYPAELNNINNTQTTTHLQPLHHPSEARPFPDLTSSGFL

CC(C)OC(=O)Nc1ccccc1
inactive: [1] | [2] | [3] | [4] | [5] | [6] | [7] | [8] | [9] | [10] | [11] | [12] | [13] | [14] | [15] | [16] | [17] | [18] | [19]

O=C1C2(Cl)C3(Cl)C4(Cl)C(Cl)(Cl)C5(Cl)C3(Cl)C1(Cl)C5(Cl)C24Cl (stereo not given)
inactive: [1] | [2] | [3] | [4] | [5] | [6] | [8] | [9] | [10] | [11] | [12] | [13] | [20] | [15] | [16] | [17] | [18] | [19]
active: [1] 14.3 µM | [2] 17.7 µM | [3] 2.8 µM | [4] 2.8 µM and 4.23 µM | [6] 3.57 µM and 3.03 µM | [9] 20.9 µM | [10] 11.1 µM | [11] 5.67 µM and 5.25 µM | [13] 8.48 µM | [15] 20.3 µM | [18] 14.9 µM | [19] 3.57 µM

CC(=O)C=C(C)C
inactive: [1] | [2] | [3] | [4] | [5] | [6] | [7] | [8] | [9] | [10] | [11] | [12] | [13] | [20] | [15] | [16] | [17] | [18]

CCCCC(CC)CO[N+](=O)[O-] (stereo not given)
active: [9] 99.5 µM
inactive: [1] | [2] | [3] | [4] | [5] | [6] | [7] | [8] | [10] | [11] | [12] | [13] | [20] | [14] | [15] | [16] | [17] | [18] | [19]

OCC(O)CCl (stereo not given)
inactive: [1] | [2] | [3] | [4] | [5] | [6] | [7] | [8] | [9] | [10] | [11] | [12] | [13] | [20] | [15] | [16] | [17] | [18] | [19]

[O-][Cl+2]([O-])O
inactive: [1] | [2] | [3] | [4] | [5] | [6] | [7] | [8] | [9] | [10] | [11] | [12] | [13] | [20] | [15] | [16] | [17] | [18] | [19]
